The record followed here is PMC10726135, “HNF4α isoforms regulate the circadian balance between carbohydrate and lipid metabolism in the liver”.

Whole data set: some 18,000 sequences, median “log2 normalized intensity” near 0.36, cut for the highest 2% near 7.3. Many of the other results were omitted from the sample, so the highest values are more common in it than they were.

For this assay, the target named is T1, HNF4alpha8 (COS-7 nuclear extract) (Homo sapiens, UniProt P41235-5 1-452).
T1 sequence: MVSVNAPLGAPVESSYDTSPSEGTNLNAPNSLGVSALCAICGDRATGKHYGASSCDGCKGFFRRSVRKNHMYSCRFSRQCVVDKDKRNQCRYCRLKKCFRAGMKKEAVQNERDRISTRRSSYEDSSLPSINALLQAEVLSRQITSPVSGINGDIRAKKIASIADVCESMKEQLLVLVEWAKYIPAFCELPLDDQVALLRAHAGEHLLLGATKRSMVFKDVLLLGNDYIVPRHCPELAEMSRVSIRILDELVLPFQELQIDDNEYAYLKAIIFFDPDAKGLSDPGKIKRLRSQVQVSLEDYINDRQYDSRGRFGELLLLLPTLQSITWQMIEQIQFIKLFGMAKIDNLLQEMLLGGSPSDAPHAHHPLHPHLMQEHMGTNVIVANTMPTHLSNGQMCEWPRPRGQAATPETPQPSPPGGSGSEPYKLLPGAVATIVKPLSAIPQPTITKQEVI
The experiment in a line: protein-binding microarray; COS-7 nuclear extract on double-stranded Agilent 4x180k PBM; binding buffer, salt, pH and temperature not given in the material; high values mean tight binding. The following applies: chain copies: 2; label: 3' end of strand 1 on the slide; dsDNA, one strand shown. In short, it runs like this: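 Nuclear extracts from COS-7 cells expressing a transiently transfected human HNF4α isoform were put on a custom Agilent SurePrint G3 4x180k array carrying ~44,000 double-stranded ~60-nt test sequences in quadruplicate. Imaging used an Agilent G2565CA scanner at 2-µm resolution. Binding signal is the background-corrected, normalized gProcessedSignal from Agilent software.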
Regarding “GCATTAACATCAACATGGACTTTGAGTCATGCCTAGGGAGATTAGAGTATCGGTCGA”, the binding signal stood at 6.9 log2 normalized intensity. In the case of “CAAGTTGGTTTACATTCTTAGAAGATAAAGGCCTAGGGAGATTAGAGTATCGGTCGA”, the binding signal turned out to be 0.323 log2 normalized intensity. With “CTGGACTTTGGCTGCAAAATTTGAACAAAAGCCTAGGGAGATTAGAGTATCGGTCGA” the figure was 2.14 log2 normalized intensity; with “TCACACAAATGGATCTTTCTTCAAAAAGAGGCCTAGGGAGATTAGAGTATCGGTCGA”, -0.0678 log2 normalized intensity; with “TCTTCCTTTCTATCAGCTCTCCGTGGACTTGCCTAGGGAGATTAGAGTATCGGTCGA”, 3.52 log2 normalized intensity. With “TTAACACAAGTTATTACCGTGATGTTCGTTGCCTAGGGAGATTAGAGTATCGGTCGA”, the binding signal amounted to 1.14 log2 normalized intensity. Consider “TTCCCCTCCCTTCCACCTTTGCCCTCCAAAGCCTAGGGAGATTAGAGTATCGGTCGA”, for which the binding signal came out at 6.42 log2 normalized intensity. Take “AACACAGGTGACCTTTGCTCCGGTTCCCAAGCCTAGGGAGATTAGAGTATCGGTCGA”: the binding signal turned out to be 7.12 log2 normalized intensity.

In the case of “ATGAGATACCCATTCACATGACCTTTGTCCGCCTAGGGAGATTAGAGTATCGGTCGA”, the binding signal came to 8.96 log2 normalized intensity. As for “GGATTTTTTCTTGGACTTTGGTCATCCTTTGCCTAGGGAGATTAGAGTATCGGTCGA”, the figure is 7.39 log2 normalized intensity. For the sequence “TTGACCTTTGGCCAAGGGCAGTGTTTGCCCGCCTAGGGAGATTAGAGTATCGGTCGA”, the binding signal worked out at 6.36 log2 normalized intensity. With “GGGCAGGGTCAGAACCTGCCCATGACCTTTGCCTAGGGAGATTAGAGTATCGGTCGA” the figure was 6.45 log2 normalized intensity; with “ATGCCCCATGGTAAGAACTACAGTTGACCTGCCTAGGGAGATTAGAGTATCGGTCGA”, 4.71 log2 normalized intensity. With “AATGCGCAGAATTTCTTTTAATGTGTGCTTGCCTAGGGAGATTAGAGTATCGGTCGA” the figure was 0.136 log2 normalized intensity; with “TTGCCAGTTCCCATTTGCGCTGGTTTTATGGCCTAGGGAGATTAGAGTATCGGTCGA”, 1.65 log2 normalized intensity. As for “ACCGTAAATGCATTATTGCACTGTGCTTTGGCCTAGGGAGATTAGAGTATCGGTCGA”, the binding signal is 1.3 log2 normalized intensity. As for “TCTGCTGTACATATTTGCCAAGTGATAAGGGCCTAGGGAGATTAGAGTATCGGTCGA”, the figure is 1.01 log2 normalized intensity; as for “GGCATGGGAAGCAGTGAGGGTGGGTTCAAAGCCTAGGGAGATTAGAGTATCGGTCGA”, 1.64 log2 normalized intensity. With “CACACTGCAGCAAAACTTTAGGACTTTGAAGCCTAGGGAGATTAGAGTATCGGTCGA” the figure was 4.12 log2 normalized intensity; with “ATCAAAGGCTTCTAGAAGAGGTTAAAGACCGCCTAGGGAGATTAGAGTATCGGTCGA”, 1.58 log2 normalized intensity; with “CCACAACCTACCCTTTGCCCTGGACATATTGCCTAGGGAGATTAGAGTATCGGTCGA”, 3.27 log2 normalized intensity. With “TGGTGCAAAGGTCAGGACAAGGCTCTGGTGGCCTAGGGAGATTAGAGTATCGGTCGA” the figure was 4.55 log2 normalized intensity; with “AGCATGGAGAAAATTCTGGACCTTCTTATCGCCTAGGGAGATTAGAGTATCGGTCGA”, 1.59 log2 normalized intensity; with “CAAAACTTTAGGACTTTGAACCTTGGGTCTGCCTAGGGAGATTAGAGTATCGGTCGA”, 7.83 log2 normalized intensity.

For “GCCATCTGGTGGACTTTGCTCTGCTCATTTGCCTAGGGAGATTAGAGTATCGGTCGA”, the binding signal was 7.25 log2 normalized intensity. As for “ATGACCTTTGAGCAATAGGAAATGGGAGGGGCCTAGGGAGATTAGAGTATCGGTCGA”, the binding signal was 3.35 log2 normalized intensity. As for “ATGTCAGGAGCCCCACTGTAGTAAGGGAGTGCCTAGGGAGATTAGAGTATCGGTCGA”, the figure is -0.892 log2 normalized intensity; as for “CAGCAAGCATTAATCCCTGAGCCTGGACCTGCCTAGGGAGATTAGAGTATCGGTCGA”, 2.58 log2 normalized intensity. With “GGTCAAAGTACATCCCCTAAAACATCAAATGCCTAGGGAGATTAGAGTATCGGTCGA” the figure was 3.45 log2 normalized intensity; with “CCTATGGTATGTATGGAATGTCACTTTCTGGCCTAGGGAGATTAGAGTATCGGTCGA”, 1.79 log2 normalized intensity. As for “ACTTTGACCTAGAAGCCAGGGACCAGGAAGGCCTAGGGAGATTAGAGTATCGGTCGA”, the binding signal came to -0.796 log2 normalized intensity. Consider “AAAGTTCTGCTGAGTATCCAAAGGTCAGTGGCCTAGGGAGATTAGAGTATCGGTCGA”, for which the binding signal was 6.24 log2 normalized intensity. As for “TCCTGCCTTGGAGAAGTGAACTTTGCCCTCGCCTAGGGAGATTAGAGTATCGGTCGA”, the binding signal is 10.7 log2 normalized intensity. With “ATTCAGCATTGCTTGGGAGCAGTCCTTGGGGCCTAGGGAGATTAGAGTATCGGTCGA” the figure was -0.959 log2 normalized intensity; with “AGGTACTGGTAGCCTGGGCCCCAGGGGACGGCCTAGGGAGATTAGAGTATCGGTCGA”, -0.625 log2 normalized intensity. As for “TTCAGCCGCTTTGAGGTCAATGGTAGAAAAGCCTAGGGAGATTAGAGTATCGGTCGA”, the figure is 1.85 log2 normalized intensity; as for “TGACTGGAGCAGAGCGATCAAAGGTCACAGGCCTAGGGAGATTAGAGTATCGGTCGA”, 7.44 log2 normalized intensity; as for “GAGTTTAAATGACCTCTGCCCTTCCACCCAGCCTAGGGAGATTAGAGTATCGGTCGA”, 5.16 log2 normalized intensity. As for “CAATGACCTTTGACCCTTCTCTGGGAGAAAGCCTAGGGAGATTAGAGTATCGGTCGA”, the figure is 8.44 log2 normalized intensity; as for “GAATTTGGACTTTGCACTAAAAGCCATGAGGCCTAGGGAGATTAGAGTATCGGTCGA”, 6.28 log2 normalized intensity.

For the sequence “CTGGACTATGCCTTGAACTTTAAGGCACCTGCCTAGGGAGATTAGAGTATCGGTCGA”, the binding signal came to 1.67 log2 normalized intensity. As for “TGCAAGTTACCTTGGGGTCAAAGTACATCCGCCTAGGGAGATTAGAGTATCGGTCGA”, the figure is 9.54 log2 normalized intensity; as for “ATGAAGCAAGAGTCCAAATTCCTAGCCCTCGCCTAGGGAGATTAGAGTATCGGTCGA”, 2.14 log2 normalized intensity; as for “TTTGCCAAAGCATAGCAAGAGTGACCTTTGGCCTAGGGAGATTAGAGTATCGGTCGA”, 7.18 log2 normalized intensity.

Turning to “CTTTTCTGCTTTTGGAATTTGACCTCATTTGCCTAGGGAGATTAGAGTATCGGTCGA”, the binding signal was found to be 7.55 log2 normalized intensity.
